The values that follow come from PubChem BioAssay (EPA / NIEHS).

Values joined by “and” are separate entries in the source; they are usually repeats but may differ in a detail not shown here. Equal values may be shown once. The source holds several records for some structures; these can differ, active in one and inactive in another. Active and inactive are the calls of the source. Rule for the calls: active = hit-call score of the fitted dose curve at least 0.9, where 1 is the maximum; inactive = score below 0.9.

The nature of this experiment: ATG_AP_2_CIS: Attagene CIS-FACTORIAL HepG2 Assay for human Activator Protein 2 (AP-2) (AID 2282932). Particulars: HepG2 AP-2 cis-reporter, Attagene transcription factor profiling; AC50: actives raise or lower the signal unless noted; outcome: actives raise or lower the signal unless noted. Summed up:
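Step one: transient transfection of HepG2 with reporter transcription units. Step two: 24 h chemical exposure. Step three: RNA extraction, RT-PCR, labelled fragment analysis by capillary electrophoresis; DMSO serves as baseline.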
For `Cc1ccc(C(=O)c2ccccc2)cc1`, the result was inactive.
On the same count and under the same terms, the value for `O=CC(F)(F)C(F)(F)C(F)(F)C(F)F` was “inactive”.
By AC50 is commonly meant the midpoint of the concentration-response curve, whichever way the signal moves. Turning to `C[C@]12CC[C@@H]3c4ccc(O)cc4CC[C@H]3[C@@H]1C[C@@H](O)[C@@H]2O`, the AC50 is 24.9 µM (active) and the outcome was inactive.
In the case of `O=C1NS(=O)(=O)c2ccccc21`, the call was inactive.
On the same count and under the same terms, the value for `Cc1cc(C(C)(C)C)c(O)c(C(C)(C)C)c1` was “inactive”; that for `CC(C)(C)c1ccc(O)c(O)c1` was “inactive”; that for `CCCCCCCCCCCC(=O)O` was “inactive”.
In the case of `CN(C)c1ccc(C(=C2C=CC(=[N+](C)C)C=C2)c2ccccc2)cc1`, the AC50 is 2.72 µM (active) and the outcome was inactive.
Turning to `O=C1OC2(c3ccccc31)c1cc(I)c(O)c(I)c1Oc1c2cc(I)c(O)c1I`, the molecule was classed as inactive.
For the molecule `CC(O)COc1ccccc1` (centres undefined), the call was inactive.
Same read-out and setting: the value for `CN(C)CCOC(c1ccccc1)c1ccccc1` was “inactive”.
Still for that read-out and setting: in the case of `CCCCC(CC)C(=O)O` (centres undefined) it was “inactive”; in that of `Cc1ccc2ccc3ccc(C)cc3c2c1`, “inactive”.
Same read-out and setting: the value for `O=C(c1ccccc1)c1ccccc1` was “inactive”.
`COCN(COC)c1nc(N(COC)COC)nc(N(COC)COC)n1`: the result was inactive.
The same measure, in the same setting: the value for `CC(C)c1c(C(=O)Nc2ccccc2)c(-c2ccccc2)c(-c2ccc(F)cc2)n1CC[C@@H](O)C[C@@H](O)CC(=O)O` was “inactive”.
Take `Cc1ccccc1C(OCCN(C)C)c1ccccc1` (centres undefined): the call was inactive.
Still for that read-out and setting: the value for `O=C(CCCN1CCC(O)(c2ccc(Cl)cc2)CC1)c1ccc(F)cc1` was “inactive”.
On the same count and under the same terms, the value for `CCCCCCCCCCCCCCC` was “inactive”.
As to `O=C(NO)c1ccccc1`, the AC50 was 63.6 µM (active) and 59.8 µM (active); the molecule was classed as inactive.
For `CCCCc1oc2ccccc2c1C(=O)c1cc(I)c(OCCN(CC)CC)c(I)c1`, the concentration at half-maximal activity (AC50) is 130 µM (active).
